# From PubChem BioAssay (Tox21)
# Results filed as inconclusive are left out. A call without a number means that no potency is given here. Activity calls are given as the source filed them. Calls come from the whole dose curve; as a rule, active = well fitted curve in the direction sought with a large enough effect in the repeat runs; inconclusive = weak or mixed curves; inactive = no such curve, though single readings can be large; an effect the other way counts as inactive or inconclusive.
# Assays:
# [1] = molecular target: Cytochrome P450 2C19 (Homo sapiens) (UniProt P33261); assay: Cytochrome P450 Family 2 Subfamily C Member 19 (CYP2C19) small molecule antagonists: luciferase reporter qHTS assay (AID 1671197); note: nearly all actives have a fitted effect of over 65% in size; for activity change, negative = inhibition: series mostly up to about 120 µM
# Method in brief: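 Luminescent readout of CYP2C19 activity: luciferin product detected 20 min after adding detection reagent. Before that, compound and enzyme-substrate mix preincubated 10 min at room temperature; NADPH-regenerating system started a 1 h, 37C reaction. Ketoconazole as positive control.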
# [2] = molecular target: Cytochrome P450 2C9 (Homo sapiens) (UniProt P11712); assay: Cytochrome P450 Family 2 Subfamily C Member 9 (CYP2C9) small molecule antagonists: luciferase reporter qHTS assay (AID 1671198); note: nearly all actives have a fitted effect of over 50% in size; for activity change, negative = inhibition: series mostly up to about 120 µM
# Method in brief: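 CYP2C9 activity was measured with a P450-Glo proluciferin substrate. Enzyme–substrate mix was held with compound for 10 min at room temperature, then NADPH regeneration solution was added for 1 h at 37C. Luciferin product was read as luminescence.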
# [3] = molecular target: Cytochrome P450 1A2 (Homo sapiens) (UniProt P05177); assay: Cytochrome P450 Family 1 Subfamily A Member 2 (CYP1A2) small molecule antagonists: luciferase reporter qHTS assay (AID 1671199); note: nearly all actives have a fitted effect of over 50% in size; for activity change, negative = inhibition: series mostly up to about 120 µM
# Method in brief: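 P450-Glo CYP1A2 enzyme–proluciferin substrate mix with compound 10 min at room temperature, then NADPH regeneration 1 h at room temperature. Luciferin detection reagent added, luminescence read after 20 min; furafylline positive control.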
# [4] = molecular target: Voltage-gated inwardly rectifying potassium channel KCNH2 (Homo sapiens) (UniProt Q12809); assay: Human Ether-a-go-go-Related Gene (hERG) channel small molecule antagonists: fluorescence cell-based qHTS assay (AID 1671200); note: nearly all actives have a fitted effect of over 50% in size;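 for activity change, negative = inhibition: hERG-expressing U2OS cells given a thallium stimulus after FluxOR II dye loading; series mostly up to about 77 µM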
# Method in brief: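 First, 1000 cells per well are seeded and cultured overnight at 37 C. Next, FluxOR II dye is loaded for 1 h at room temperature, protected from light. After 10 more minutes, stimulus is added and fluorescence is read.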
# [5] = molecular target: Cytochrome P450 3A4 (Homo sapiens) (UniProt P08684); assay: Cytochrome P450 Family 3 Subfamily A Member 4 (CYP3A4) small molecule antagonists: luciferase reporter qHTS assay (AID 1671201); note: nearly all actives have a fitted effect of over 50% in size; for activity change, negative = inhibition: series mostly up to about 120 µM
# Method in brief: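 Enzyme and proluciferin substrate are mixed with test chemicals for 10 min, then NADPH regeneration system drives turnover for 1 h at room temperature. A detection reagent halts the reaction; luminescence after 20 min gives relative activity.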
# Potency is the fitted concentration of half-maximal effect.
# Cytochrome P450 1A2 (Homo sapiens), sequence (P05177 whole entry, looked up): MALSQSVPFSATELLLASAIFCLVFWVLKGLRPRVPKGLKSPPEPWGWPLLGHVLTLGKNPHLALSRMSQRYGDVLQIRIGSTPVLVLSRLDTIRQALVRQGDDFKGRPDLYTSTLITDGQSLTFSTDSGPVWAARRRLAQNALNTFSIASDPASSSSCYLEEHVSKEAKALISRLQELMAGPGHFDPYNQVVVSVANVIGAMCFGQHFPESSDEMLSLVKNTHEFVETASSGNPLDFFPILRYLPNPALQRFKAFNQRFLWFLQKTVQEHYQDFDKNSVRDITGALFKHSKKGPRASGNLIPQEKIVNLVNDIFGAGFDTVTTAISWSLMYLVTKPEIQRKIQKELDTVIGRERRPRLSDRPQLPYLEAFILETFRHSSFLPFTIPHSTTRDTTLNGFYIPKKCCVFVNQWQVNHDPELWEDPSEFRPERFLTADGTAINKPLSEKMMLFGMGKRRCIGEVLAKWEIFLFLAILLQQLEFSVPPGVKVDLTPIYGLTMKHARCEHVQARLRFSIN
# Cytochrome P450 2C19 (Homo sapiens), sequence (P33261 whole entry, looked up): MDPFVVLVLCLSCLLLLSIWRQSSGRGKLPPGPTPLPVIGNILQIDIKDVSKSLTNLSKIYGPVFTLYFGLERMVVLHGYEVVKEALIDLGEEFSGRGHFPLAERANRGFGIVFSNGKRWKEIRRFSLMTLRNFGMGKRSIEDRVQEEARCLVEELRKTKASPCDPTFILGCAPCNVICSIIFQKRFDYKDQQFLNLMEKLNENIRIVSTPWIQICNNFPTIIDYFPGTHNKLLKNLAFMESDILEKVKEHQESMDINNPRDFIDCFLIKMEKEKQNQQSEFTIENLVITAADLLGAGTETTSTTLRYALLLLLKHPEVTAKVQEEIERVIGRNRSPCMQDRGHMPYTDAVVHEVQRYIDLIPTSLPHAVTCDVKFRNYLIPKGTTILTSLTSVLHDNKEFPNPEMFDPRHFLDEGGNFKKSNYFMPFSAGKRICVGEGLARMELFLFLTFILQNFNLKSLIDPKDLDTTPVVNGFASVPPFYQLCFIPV
# Cytochrome P450 3A4 (Homo sapiens), sequence (P08684 whole entry, looked up): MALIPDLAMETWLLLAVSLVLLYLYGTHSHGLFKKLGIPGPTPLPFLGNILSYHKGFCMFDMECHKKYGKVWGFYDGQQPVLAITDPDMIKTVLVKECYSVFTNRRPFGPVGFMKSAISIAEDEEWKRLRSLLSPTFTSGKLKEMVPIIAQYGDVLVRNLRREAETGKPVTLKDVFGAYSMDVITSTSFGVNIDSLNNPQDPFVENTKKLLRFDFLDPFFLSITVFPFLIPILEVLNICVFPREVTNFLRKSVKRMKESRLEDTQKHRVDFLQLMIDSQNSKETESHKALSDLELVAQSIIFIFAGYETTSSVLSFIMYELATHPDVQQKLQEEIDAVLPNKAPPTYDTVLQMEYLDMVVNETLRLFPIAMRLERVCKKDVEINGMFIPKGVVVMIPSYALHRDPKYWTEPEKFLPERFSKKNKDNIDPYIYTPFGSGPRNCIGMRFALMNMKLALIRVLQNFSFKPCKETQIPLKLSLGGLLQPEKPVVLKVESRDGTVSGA
# Voltage-gated inwardly rectifying potassium channel KCNH2 (Homo sapiens), sequence (Q12809 whole entry, looked up): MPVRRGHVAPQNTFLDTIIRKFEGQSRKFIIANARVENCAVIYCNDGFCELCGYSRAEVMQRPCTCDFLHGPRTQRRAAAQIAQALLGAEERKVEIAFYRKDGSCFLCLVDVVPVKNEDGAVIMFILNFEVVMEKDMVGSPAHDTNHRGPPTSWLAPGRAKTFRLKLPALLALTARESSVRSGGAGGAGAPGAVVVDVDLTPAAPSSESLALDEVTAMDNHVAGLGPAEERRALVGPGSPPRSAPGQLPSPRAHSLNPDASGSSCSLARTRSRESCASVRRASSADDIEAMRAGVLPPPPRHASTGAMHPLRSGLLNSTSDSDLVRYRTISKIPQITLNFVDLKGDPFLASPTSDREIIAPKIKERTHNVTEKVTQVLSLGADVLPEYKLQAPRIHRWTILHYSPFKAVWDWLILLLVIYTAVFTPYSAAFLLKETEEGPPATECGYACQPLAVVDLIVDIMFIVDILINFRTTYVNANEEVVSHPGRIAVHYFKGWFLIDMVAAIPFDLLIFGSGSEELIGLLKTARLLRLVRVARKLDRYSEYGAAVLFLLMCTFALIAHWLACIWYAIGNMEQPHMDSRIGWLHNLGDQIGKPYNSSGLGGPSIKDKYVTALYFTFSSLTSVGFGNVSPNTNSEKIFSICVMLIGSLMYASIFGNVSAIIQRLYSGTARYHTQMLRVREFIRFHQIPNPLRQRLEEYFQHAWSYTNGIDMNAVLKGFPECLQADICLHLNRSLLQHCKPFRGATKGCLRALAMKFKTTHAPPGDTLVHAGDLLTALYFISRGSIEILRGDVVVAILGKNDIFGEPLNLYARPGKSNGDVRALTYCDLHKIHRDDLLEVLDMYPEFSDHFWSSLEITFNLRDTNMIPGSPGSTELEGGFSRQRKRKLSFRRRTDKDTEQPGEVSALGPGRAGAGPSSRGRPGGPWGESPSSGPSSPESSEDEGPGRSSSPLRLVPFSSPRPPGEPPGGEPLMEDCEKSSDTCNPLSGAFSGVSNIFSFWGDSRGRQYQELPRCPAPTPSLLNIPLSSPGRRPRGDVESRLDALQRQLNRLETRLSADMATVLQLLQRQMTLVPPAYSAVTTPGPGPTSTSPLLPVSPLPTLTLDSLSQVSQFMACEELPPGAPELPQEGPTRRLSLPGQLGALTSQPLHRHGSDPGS
# Cytochrome P450 2C9 (Homo sapiens), sequence (P11712 whole entry, looked up): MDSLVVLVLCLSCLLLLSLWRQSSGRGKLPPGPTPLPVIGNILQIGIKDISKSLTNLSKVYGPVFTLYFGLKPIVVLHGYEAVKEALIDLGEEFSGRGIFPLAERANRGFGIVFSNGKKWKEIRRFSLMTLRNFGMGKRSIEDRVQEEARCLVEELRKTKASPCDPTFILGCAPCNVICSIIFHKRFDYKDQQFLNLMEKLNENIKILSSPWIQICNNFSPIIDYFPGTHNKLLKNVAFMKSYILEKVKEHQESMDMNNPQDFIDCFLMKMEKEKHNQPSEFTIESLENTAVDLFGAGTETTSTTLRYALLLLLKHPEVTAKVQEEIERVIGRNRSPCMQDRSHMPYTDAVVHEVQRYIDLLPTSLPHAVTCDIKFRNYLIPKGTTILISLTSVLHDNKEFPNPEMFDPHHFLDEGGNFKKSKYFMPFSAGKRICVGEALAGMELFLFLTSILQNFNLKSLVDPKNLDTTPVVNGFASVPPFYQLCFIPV
smiles,measurement,setting,value
OCC1CC=CCC1 (centres undefined),Potency,[1],inactive
same,Potency,[2],inactive
same,Potency,[3],inactive
same,Potency,[4],inactive
same,Potency,[5],inactive
CCOC(=O)c1ccccc1OC,Potency,[1],79.6 µM (active)
same,Potency,[2],inactive
same,Potency,[3],35.6 µM (active)
same,Potency,[4],inactive
same,Potency,[5],inactive
COC(=O)c1cc(Cl)ccc1NS(=O)(=O)C(F)(F)F,Potency,[1],inactive
same,Potency,[2],inactive
same,Potency,[3],0.55 µM (active)
same,Potency,[4],inactive
same,Potency,[5],inactive
CCCC(=O)O[C@]1(C(=O)COC(=O)CC)CC[C@H]2[C@@H]3CCC4=CC(=O)CC[C@]4(C)[C@H]3[C@@H](O)C[C@@]21C,"activity change, negative = inhibition",[1],-11.3% [at 23.6 µM] (inactive)
same,"activity change, negative = inhibition",[2],11.6% [at 23.6 µM] (inactive)
same,Potency,[3],inactive
same,"activity change, negative = inhibition",[4],4.88% [at 15.8 µM] (inactive)
same,"activity change, negative = inhibition",[5],1.97% [at 23.6 µM] (inactive)
NC(=O)N(O)[C@@H]1COc2cc(OCc3ccccc3)ccc21,Potency,[1],5.03 µM (active)
same,Potency,[2],7.96 µM (active)
same,Potency,[3],5.03 µM (active)
same,Potency,[4],inactive
same,Potency,[5],2.52 µM (active)
CCCCC/C(=C\c1ccccc1)CO,Potency,[1],1.76 µM (active)
same,Potency,[2],39.4 µM (active)
same,Potency,[3],3.94 µM (active)
same,Potency,[5],inactive
C=CC(=C)CCCC(C)(C)OC(C)=O,Potency,[1],inactive
same,Potency,[2],inactive
same,Potency,[4],inactive
same,Potency,[5],inactive
CCCCCCCCCOC(C)=O,Potency,[1],inactive
same,Potency,[2],inactive
same,Potency,[4],inactive
same,Potency,[5],inactive
CCOC(=O)[C@@H](C)Oc1ccc(Oc2nc3ccc(Cl)cc3o2)cc1,Potency,[1],79.6 µM (active)
same,Potency,[2],35.6 µM (active)
same,Potency,[4],19.5 µM (active)
same,Potency,[5],inactive
C/C=C(\C)C(=O)OCCC(C)CCC=C(C)C (centres undefined),Potency,[1],20 µM (active)
same,Potency,[2],39.9 µM (active)
same,Potency,[4],inactive
same,Potency,[5],20 µM (active)
O=C1NCCN1,Potency,[1],34.1 µM (active)
same,Potency,[2],inactive
same,Potency,[4],inactive
same,Potency,[5],inactive
Cc1cc(O)c2c(O)c3c(O)cccc3cc2c1,Potency,[1],4.36 µM (active)
same,Potency,[2],4.9 µM (active)
same,Potency,[4],inactive
CCCC1C(CC)=CC(CC)=CN1c1ccccc1 (centres undefined),Potency,[1],2 µM (active)
same,Potency,[2],17.8 µM (active)
same,Potency,[3],11.2 µM (active)
same,Potency,[5],31.7 µM (active)
OCCSc1ccccc1,Potency,[1],inactive
same,Potency,[2],inactive
same,Potency,[3],39.9 µM (active)
same,Potency,[5],inactive
Cc1ccnc2ccccc12,Potency,[1],inactive
same,Potency,[2],inactive
same,Potency,[4],inactive
same,Potency,[5],inactive
O=C(O)c1ccccc1NCCc1ccccc1,Potency,[1],inactive
same,Potency,[2],13.8 µM (active)
same,Potency,[4],inactive
same,Potency,[5],inactive
O=C(/C=C/c1ccccc1)OCCCc1ccccc1,Potency,[1],39.9 µM (active)
same,Potency,[2],22.4 µM (active)
same,Potency,[3],12.6 µM (active)
same,Potency,[5],inactive
COc1ccc(CCC(=O)c2c(O)cc(O[C@@H]3O[C@H](CO)[C@@H](O)[C@H](O)[C@H]3O[C@@H]3O[C@@H](C)[C@H](O)[C@@H](O)[C@H]3O)cc2O)cc1O,Potency,[1],inactive
same,Potency,[2],25.3 µM (active)
same,Potency,[4],inactive
CCCCCCCCSCCO,Potency,[1],20 µM (active)
same,Potency,[2],44.8 µM (active)
same,Potency,[3],39.9 µM (active)
same,Potency,[5],inactive
CC(=O)Oc1ccc2c(c1)CC[C@@H]1[C@@H]2CC[C@]2(C)[C@@H](O)CC[C@@H]12,Potency,[1],24.5 µM (active)
same,Potency,[2],inactive
same,Potency,[4],inactive
same,Potency,[5],inactive
CC(C)(O)c1ccccc1CC[C@@H](SCC1(CC(=O)O)CC1)c1cccc(/C=C/c2ccc3ccc(Cl)cc3n2)c1,Potency,[1],inactive
same,Potency,[2],inactive
same,Potency,[3],inactive
same,Potency,[5],inactive
CO[Si](C)(OC)OC,Potency,[1],inactive
same,Potency,[2],inactive
same,Potency,[4],inactive
same,Potency,[5],4.91 µM (active)
CCCCN(CCCC)C(=S)SSC(=S)N(CCCC)CCCC,Potency,[1],17.7 µM (active)
same,Potency,[2],2.8 µM (active)
same,Potency,[3],35.2 µM (active)
same,Potency,[5],5.58 µM (active)
O=Cc1c(Cl)cccc1Cl,Potency,[1],inactive
same,Potency,[2],inactive
same,Potency,[4],inactive
same,Potency,[5],inactive
COc1ccc(C(=O)c2cccc(O)c2)c(OC)c1,Potency,[1],3.55 µM (active)
same,Potency,[2],inactive
same,Potency,[4],inactive
same,Potency,[5],31.7 µM (active)
COc1ccc([C@@H]2Sc3ccccc3NC(=O)[C@@H]2O)cc1,Potency,[1],21.9 µM (active)
same,Potency,[2],17.4 µM (active)
same,Potency,[4],inactive
same,Potency,[5],inactive
C=CC(=O)NCOCC(C)C,Potency,[1],inactive
same,Potency,[2],inactive
same,Potency,[4],inactive
same,Potency,[5],inactive
CCn1nc(C)c2c1C(=O)NCC(c1ccc(O)cc1)=N2,Potency,[1],inactive
same,Potency,[2],44.8 µM (active)
same,Potency,[3],63.3 µM (active)
same,Potency,[5],31.7 µM (active)
O=C(Nc1ccccc1)Nc1ccccc1,Potency,[1],4.5 µM (active)
same,Potency,[2],22.6 µM (active)
same,Potency,[3],17.9 µM (active)
same,Potency,[5],inactive
O=S(=O)(c1ccccc1)c1ccc(Cl)cc1,Potency,[1],3.99 µM (active)
same,Potency,[2],inactive
same,Potency,[3],44.8 µM (active)
same,Potency,[5],inactive
CC(CCO)CCc1ccccc1 (centres undefined),Potency,[1],7.96 µM (active)
same,Potency,[2],35.6 µM (active)
same,Potency,[3],22.4 µM (active)
same,Potency,[5],inactive
COc1cc2[nH]c(=O)[nH]c(=O)c2cc1OC,Potency,[1],inactive
same,Potency,[2],inactive
same,Potency,[4],inactive
same,Potency,[5],inactive
CCCCCCCC/C=C\CCCCCCCC(=O)OC(CO)CO,Potency,[1],71 µM (active)
same,Potency,[2],20 µM (active)
same,Potency,[3],71 µM (active)
same,Potency,[5],17.8 µM (active)
CO/N=C1\CN(c2nc3c(cc2F)c(=O)c(C(=O)O)cn3C2CC2)CC1CN (centres undefined),Potency,[1],inactive
same,Potency,[2],inactive
same,Potency,[3],inactive
same,Potency,[5],inactive
Brc1cc(-c2ccc(Br)c(Br)c2Br)cc(Br)c1Br,Potency,[1],39.3 µM (active)
same,Potency,[2],inactive
same,Potency,[4],inactive
same,Potency,[5],inactive
CC1C2CC(CC2C2CCCC(O)C2)C1(C)C (centres undefined),Potency,[1],35.6 µM (active)
same,Potency,[2],35.6 µM (active)
same,Potency,[4],24.5 µM (active)
CCc1c2c(nc3ccc(OC(=O)N4CCC(N5CCCCC5)CC4)cc13)-c1cc3c(c(=O)n1C2)COC(=O)[C@]3(O)CC,Potency,[1],inactive
same,Potency,[2],inactive
same,Potency,[3],inactive
same,Potency,[5],inactive
Nc1ccc(S(=O)(=O)O)c(N)c1,Potency,[1],31.7 µM (active)
same,Potency,[2],inactive
same,Potency,[3],22.4 µM (active)
same,Potency,[5],inactive
CCCOCCOCCO,Potency,[1],inactive
same,Potency,[2],inactive
same,Potency,[3],inactive
same,Potency,[5],inactive
CCCCC(CC)C(=O)OCCOCCOCCOCCOC(=O)C(CC)CCCC (centres undefined),Potency,[1],22.4 µM (active)
same,Potency,[2],12.6 µM (active)
same,Potency,[3],31.7 µM (active)
same,Potency,[5],12.6 µM (active)
Cc1nc2ccccn2c(=O)c1CCN1CCC(C(=O)c2ccc(F)cc2)CC1,Potency,[1],inactive
same,Potency,[2],inactive
same,Potency,[3],inactive
same,Potency,[5],inactive
COc1cc2c(N3CCN(C(=O)Nc4ccc(OC(C)C)cc4)CC3)ncnc2cc1OCCCN1CCCCC1,Potency,[1],inactive
same,Potency,[2],inactive
same,Potency,[3],inactive
same,Potency,[5],inactive
CC1=CC(=O)CC(C)(C)C1(O)/C=C/C(C)=C\C(=O)O (centres undefined),Potency,[1],inactive
same,Potency,[2],inactive
same,Potency,[4],inactive
same,Potency,[5],inactive
c1cc[c]([Bi]([c]2ccccc2)[c]2ccccc2)cc1,Potency,[1],0.283 µM (active)
same,Potency,[2],1 µM (active)
same,Potency,[3],inactive
same,Potency,[5],2.24 µM (active)
CCCCCCOC(=O)CCCCCCCC(=O)OCCCCCC,Potency,[1],inactive
same,Potency,[2],inactive
same,Potency,[5],inactive
Fc1c(F)c(F)c(Br)c(F)c1F,Potency,[1],inactive
same,Potency,[2],inactive
same,Potency,[4],inactive
same,Potency,[5],inactive
CCCCC(CC)COC(=O)COc1ccc(Cl)cc1C (centres undefined),Potency,[1],8.94 µM (active)
same,Potency,[3],12.6 µM (active)
same,Potency,[4],inactive
same,Potency,[5],8.94 µM (active)
